Assay results published in PubChem BioAssay AID504915 (The Scripps Research Institute Molecular Screening Center, 2011).
This is one part of the list. A number with no mark means an inactive call. The source made the active and inactive calls. Cut-off read from the data, not from the text of the source: active = activation above about 17%; inactive = the rest.

Molecular target: 5-hydroxytryptamine receptor 5A (Homo sapiens) (UniProt P47898)
Assay: activation of human 5-HT5A receptor – cell-based, luminescence, confirmation (AID 504915);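 note: 0% = cells with vehicle only and 100% = full reference agonist response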
Conditions: HTR5A agonist cell assay, at 9.3 µM, active compounds read high

Chain of 5-hydroxytryptamine receptor 5A (Homo sapiens) (P47898 whole entry, looked up): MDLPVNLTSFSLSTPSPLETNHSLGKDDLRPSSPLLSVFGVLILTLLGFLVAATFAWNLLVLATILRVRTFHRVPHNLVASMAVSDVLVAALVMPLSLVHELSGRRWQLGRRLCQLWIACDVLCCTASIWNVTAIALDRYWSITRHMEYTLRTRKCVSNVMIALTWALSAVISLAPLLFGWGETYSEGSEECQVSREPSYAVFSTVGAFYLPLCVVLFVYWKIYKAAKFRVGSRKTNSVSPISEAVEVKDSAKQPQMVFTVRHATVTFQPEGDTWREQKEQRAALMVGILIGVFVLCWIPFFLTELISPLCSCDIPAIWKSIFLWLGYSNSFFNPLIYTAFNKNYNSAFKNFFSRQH

Structure (SMILES) | activation
c1ccc(-n2nc3ccccc3n2)cc1 | 1.33%
COc1ccccc1S(=O)(=O)NCc1ccc(C(=O)N(C)Cc2ccc(F)cc2)cc1 | -2.33%
CCCN(CCc1ccccc1)C1CCc2c(O)cccc2C1 (configuration not stated) | 37.2% (active)
Cc1ccc(-c2csc(SCC(=O)Nc3cc(C)on3)n2)cc1 | 2.91%
CCn1nc(C(=O)OCC(=O)N2c3ccccc3CC2C)c2ccccc2c1=O (configuration not stated) | -1.95%
CCOC(=O)c1cnc2sccn2c1=O | 5.5%
CC(C)OC(=O)c1c(NC(=O)c2ccco2)sc2c1CCCC2 | 0.39%
CCC(C)NC(=O)CCCc1ccccc1 (configuration not stated) | 0.89%
Cc1ccccc1CN1CCN(CC(=O)NCc2ccccn2)C1=O | 3.7%
CC(=O)c1c(C)[nH]c(C(=O)OCC(=O)Nc2c(C)cccc2C)c1C | 1.01%
CC1CCN(S(=O)(=O)c2nnc(NC(=O)COc3ccccc3F)s2)CC1 | -0.56%
COc1cccc(OCC(=O)Nc2ccccc2C(N)=O)c1 | 26.9% (active)
CC(C)CC(=O)N/C(N)=N/c1nc2ccccc2s1 | -0.51%
CC(=O)COc1ccc2c(-c3ccccc3)cc(=O)oc2c1 | 4.18%
COc1cccc(/C=N/NC(=O)c2[nH]nc3c2CCc2ccccc2-3)c1O | -2.75%
O=C(OC12CC3CC(CC(C3)C1)C2)c1ccc(NCc2cc(O)ccc2O)cc1 | 7.13%
O=C(c1cccnc1)N(c1cc2sc(=O)oc2c2ccccc12)S(=O)(=O)c1ccccc1 | 2.35%
